Consider ten sequences from article PMC5700166.

Assay in all cases: protein-binding microarray (PBM); PBM: ~300 nM protein, 6 mM HEPES pH 7.8, 80 mM KCl, 0.5 mM EDTA, 0.5 mM EGTA, 6% glycerol, 35 ng/ul poly-dIdC, 1% milk, 1 h, room temperature; Ap Aiptasia and Nv Nematostella (sea anemones) / Co Capsaspora / Aq Amphimedon (sponge) / Dm Drosophila / Hu human; RHD is the Rel homology domain; high values mean tight binding
Conditions in all cases: dsDNA, one strand shown

One assay deals with T1, GST-Ap-NF-kB RHD (Exaiptasia pallida (Aiptasia), UniProt A0A913YAJ5 2-422).
T1 sequence: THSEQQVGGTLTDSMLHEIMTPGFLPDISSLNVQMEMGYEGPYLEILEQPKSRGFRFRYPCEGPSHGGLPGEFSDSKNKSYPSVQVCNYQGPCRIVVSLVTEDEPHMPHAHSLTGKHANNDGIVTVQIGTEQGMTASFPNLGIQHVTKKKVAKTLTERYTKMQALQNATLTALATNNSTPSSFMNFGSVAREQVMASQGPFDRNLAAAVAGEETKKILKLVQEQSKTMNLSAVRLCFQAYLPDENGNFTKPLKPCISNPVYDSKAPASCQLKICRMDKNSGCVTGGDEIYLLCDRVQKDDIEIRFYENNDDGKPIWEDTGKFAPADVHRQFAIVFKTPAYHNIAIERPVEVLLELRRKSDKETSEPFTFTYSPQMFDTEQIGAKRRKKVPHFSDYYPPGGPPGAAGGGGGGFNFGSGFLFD

The target in assay [1] is T2, GST-Nv-NF-kB (Cys allele) (Nematostella vectensis, UniProt E5G601 2-411).
T2 sequence: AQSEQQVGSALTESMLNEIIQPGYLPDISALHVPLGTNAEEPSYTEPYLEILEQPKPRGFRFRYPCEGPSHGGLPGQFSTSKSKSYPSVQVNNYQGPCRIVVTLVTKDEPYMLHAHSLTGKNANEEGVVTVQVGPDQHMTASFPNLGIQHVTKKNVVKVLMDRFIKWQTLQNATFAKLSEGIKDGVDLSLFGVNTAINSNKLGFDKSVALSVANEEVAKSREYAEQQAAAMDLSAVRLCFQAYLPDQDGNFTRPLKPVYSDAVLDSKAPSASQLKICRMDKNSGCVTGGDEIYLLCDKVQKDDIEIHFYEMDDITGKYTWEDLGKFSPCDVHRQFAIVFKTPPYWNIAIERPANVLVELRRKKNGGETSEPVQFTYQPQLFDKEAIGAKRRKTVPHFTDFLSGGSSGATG

The target of another assay is T3, GST-Co-NF-kB (Capsaspora owczarzaki, UniProt F1ARL5 200-546).
T3 sequence: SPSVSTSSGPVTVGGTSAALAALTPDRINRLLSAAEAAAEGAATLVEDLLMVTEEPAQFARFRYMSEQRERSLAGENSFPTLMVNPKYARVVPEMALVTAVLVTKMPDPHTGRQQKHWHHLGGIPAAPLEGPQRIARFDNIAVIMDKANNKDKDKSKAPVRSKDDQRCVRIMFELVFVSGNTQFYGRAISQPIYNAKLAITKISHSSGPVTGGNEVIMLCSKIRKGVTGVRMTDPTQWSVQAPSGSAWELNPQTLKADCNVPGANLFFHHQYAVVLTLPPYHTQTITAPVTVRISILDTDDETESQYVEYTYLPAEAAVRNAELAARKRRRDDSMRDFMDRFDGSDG

The next assay deals with T4, GST-Dm-Relish (Drosophila melanogaster, UniProt Q94527 99-473).
T4 sequence: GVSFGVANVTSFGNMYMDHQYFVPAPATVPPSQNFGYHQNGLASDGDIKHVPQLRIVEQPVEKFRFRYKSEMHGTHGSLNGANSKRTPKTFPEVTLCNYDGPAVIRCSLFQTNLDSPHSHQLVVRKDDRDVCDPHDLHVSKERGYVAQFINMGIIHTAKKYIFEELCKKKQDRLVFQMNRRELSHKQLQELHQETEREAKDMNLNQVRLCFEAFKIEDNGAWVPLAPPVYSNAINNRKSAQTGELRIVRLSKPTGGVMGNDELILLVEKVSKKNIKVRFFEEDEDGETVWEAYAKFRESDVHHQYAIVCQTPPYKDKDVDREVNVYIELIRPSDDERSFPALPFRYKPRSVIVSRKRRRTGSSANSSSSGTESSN

The next assay addresses T5, GST-Aq-NF-kB (Amphimedon queenslandica, UniProt A9Y5G7 2-389).
T5 sequence: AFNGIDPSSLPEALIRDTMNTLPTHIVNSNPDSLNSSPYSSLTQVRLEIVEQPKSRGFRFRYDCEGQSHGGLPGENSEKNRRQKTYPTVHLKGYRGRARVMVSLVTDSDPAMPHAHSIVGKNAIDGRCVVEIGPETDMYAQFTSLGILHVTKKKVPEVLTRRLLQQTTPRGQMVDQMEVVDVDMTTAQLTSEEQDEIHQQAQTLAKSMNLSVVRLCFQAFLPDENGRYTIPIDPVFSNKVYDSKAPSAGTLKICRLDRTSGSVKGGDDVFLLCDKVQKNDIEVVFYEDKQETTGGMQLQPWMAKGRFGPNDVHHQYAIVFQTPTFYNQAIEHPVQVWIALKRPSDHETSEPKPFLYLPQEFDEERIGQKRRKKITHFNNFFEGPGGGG

For the sequence “CCGATTAACATCAAGGGGGGTGGTGATGTTAATCGGGTCTTGATTCGCTTGACGCTGCTG”, the binding signal with GST-Ap-NF-kB RHD came to 3.51 z-score; in assay [1], 3.67 z-score; with GST-Co-NF-kB, 3.06 z-score; with GST-Dm-Relish, 4.12 z-score; with GST-Aq-NF-kB, 4.15 z-score.
As to “CCGATTAACATCAGGGGGTTACATGATGTTAATCGGGTCTTGATTCGCTTGACGCTGCTG”, the binding signal with GST-Ap-NF-kB RHD amounted to 6.46 z-score; in assay [1] it was 4.25 z-score; with GST-Co-NF-kB, 3.27 z-score; with GST-Dm-Relish, 6.42 z-score; with GST-Aq-NF-kB, 4.89 z-score.
“CCGATTAACATCATCTCCCCCCATGATGTTAATCGGGTCTTGATTCGCTTGACGCTGCTG”: the binding signal in the assay with GST-Ap-NF-kB RHD stood at 4.75 z-score; in assay [1], 2.53 z-score; with GST-Co-NF-kB it was 8 z-score; in the assay with GST-Dm-Relish, 2.29 z-score; in the assay with GST-Aq-NF-kB, 4.57 z-score.
“CCGATTAACATCACAAACGGGGCTGATGTTAATCGGGTCTTGATTCGCTTGACGCTGCTG”: the binding signal in the assay with GST-Ap-NF-kB RHD is 1.5 z-score; in assay [1], 2.75 z-score; in the assay with GST-Co-NF-kB it was 1.3 z-score; with GST-Dm-Relish, 1.33 z-score; with GST-Aq-NF-kB, 3.49 z-score.
For “CCGATTAACATCAAGGATTCCCGTGATGTTAATCGGGTCTTGATTCGCTTGACGCTGCTG”, in that order: 2.73 z-score, 3.43 z-score, 3.1 z-score, 6.9 z-score and 3.92 z-score.
Regarding “CCGATTAACATCAAGCACCCCCTTGATGTTAATCGGGTCTTGATTCGCTTGACGCTGCTG”, the binding signal was 4.4 z-score with GST-Ap-NF-kB RHD; 3.21 z-score in assay [1]; 1.76 z-score in the assay with GST-Co-NF-kB; 2.85 z-score with GST-Dm-Relish; 4.66 z-score with GST-Aq-NF-kB.
As for “CCGATTAACATCAGGGACTCCCATGATGTTAATCGGGTCTTGATTCGCTTGACGCTGCTG”, the binding signal with GST-Ap-NF-kB RHD was 5.29 z-score; in assay [1] it was 4.05 z-score; in the assay with GST-Co-NF-kB it was 1.08 z-score; in the assay with GST-Dm-Relish, 9.01 z-score; in the assay with GST-Aq-NF-kB, 4.46 z-score.
Turning to “CCGATTAACATCACCACTTTCCCTGATGTTAATCGGGTCTTGATTCGCTTGACGCTGCTG”, the binding signal in the assay with GST-Ap-NF-kB RHD is 3.21 z-score; in assay [1] it was 4.07 z-score; with GST-Co-NF-kB, 3.94 z-score; in the assay with GST-Dm-Relish it was 1.32 z-score; with GST-Aq-NF-kB, 3.11 z-score.
As for “CCGATTAACATCAATGCACCCCCTGATGTTAATCGGGTCTTGATTCGCTTGACGCTGCTG”, the binding signal with GST-Ap-NF-kB RHD is 4.19 z-score; in assay [1] it was 2.93 z-score; in the assay with GST-Co-NF-kB, 3.47 z-score; with GST-Dm-Relish, 3.29 z-score; in the assay with GST-Aq-NF-kB, 3.4 z-score.
Turning to “CCGATTAACATCACAAATTCCCATGATGTTAATCGGGTCTTGATTCGCTTGACGCTGCTG”, the binding signal in the assay with GST-Ap-NF-kB RHD came out at 2.52 z-score; in assay [1], 4.43 z-score; in the assay with GST-Co-NF-kB, 2.69 z-score; with GST-Dm-Relish it was 4.72 z-score; with GST-Aq-NF-kB, 3.15 z-score.
